# Screening data as filed in PubChem.
# ALR inh: blocks human ALR sulfhydryl oxidase activity; P55789; purified ALR, DTT oxidation, H2O2 HRP-luminol luminescence; inhibition, % (concentration not given with the values); 290,000 compounds, 3.8% hits;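 active means mean replicate inhibition above about 79%, with every replicate also reaching it, limit read from the data; inconclusive means only one of the two criteria met; inactive means mean below limit and not every replicate reaching it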
# Target sequence (P55789 whole entry, looked up): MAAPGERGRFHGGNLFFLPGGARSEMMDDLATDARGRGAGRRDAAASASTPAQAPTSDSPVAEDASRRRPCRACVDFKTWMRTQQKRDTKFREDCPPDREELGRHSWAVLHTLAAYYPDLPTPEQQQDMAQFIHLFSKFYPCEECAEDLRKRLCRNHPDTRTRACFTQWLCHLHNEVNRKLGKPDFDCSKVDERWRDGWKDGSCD
# beta cell repl: inducers of beta-cell replication in MIN6 cells | proliferation, % at 10 µM | 330,000 compounds, 0.29% hits | MIN6 cells proliferation, ATPlite luminescence, 48 h; cells starved in 0.2% serum; 100% = growth in 10% serum;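 active means compounds whose signal lies at least 3.5 SD above the mean of all wells on their plate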;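 further: 0% = DMSO-treated cells in low-serum medium and 100% = 10% serum control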
# SMARCA2 act: SMARCA2 function activation, primary screen; MG213 cells, MMTV-luciferase reporter, dexamethasone, overnight; activation, % at 9.1 µM; 370,000 compounds, 1% hits; AID 652017; in the data active means activation above about 7.8%;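 further: 0% = vehicle wells and 100% = reference activator wells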
# M18AAP inhibitor: PfM18AAP enzyme inhibition | recombinant PfM18AAP, H-Glu-NHMec fluorogenic cleavage | inhibition, % at 7.35 µM | 290,000 compounds, 1.2% hits | AID 1822;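 active means inhibition above the campaign mean inhibition over all tested compounds plus 3 SD, cut at about 28% in these data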;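 further: 0% = plate median of test compound wells and 100% = 2 mM ZnCl2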
# GASC-1 inh: human JMJD2C demethylase inhibition; Q9H3R0; GST-JMJD2C(1-420) H3K9me3 demethylation, DELFIA europium; inhibition, % at 2.35 µM; 330,000 compounds, 0.069% hits; AID 2099;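 active means more than half of a compound's replicate wells show inhibition beyond 50%, single wells judged on their own value; inconclusive means some, but no more than half, of replicates pass 50% inhibition; inactive means no replicate passes 50% inhibition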;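 further: signal counts dimethyl H3K9 product captured on neutravidin plate; 0% = median of DMSO wells and 100% = 0.3 times that DMSO median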
# Granule exo inh: lytic granule exocytosis inhibition. inhibition, % at 10 µM. TALL-104 LAMP-1 surface exposure, flow cytometry; cells stimulated with thapsigargin and PMA. 360,000 compounds, 0.66% hits;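 active means inhibition above about 55%, limit read from the data; inconclusive means no clear call, values can overlap the other calls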
# An asterisk follows results filed as active; ? = inconclusive; . = not tested or not shown. This is a sample that favours compounds with a hit; in the whole collection about 5.4% have one here.
SMILES,ALR inh,beta cell repl,SMARCA2 act,M18AAP inhibitor,GASC-1 inh,Granule exo inh
COC(=O)[C@H](C(C)C)N1Cc2nnn(Cc3ccccc3)c2-c2ccccc2S1(=O)=O,.,.,2,.,.,.
S=c1[nH]nc(-c2ccco2)n1-c1ccc(Cl)cc1,59,3,-1,30*,10,-3
COC1=C(C)C(=O)C2=C(C1=O)C1C3CC4=C(C(=O)C(OC)=C(C)C4=O)C(CNC(=O)C(C)=O)N3C(C#N)C(C2)N1C (configuration not stated),.,.,-10,.,.,74*
COc1ccc(SCC(=O)c2cc(C)c(OC(=S)N(C)C)c(C)c2)cc1,92*,-3,2,8,-5,5
COC(=O)N1C[C@@H]2Oc3nccnc3O[C@@H]2C[C@@H]1c1ccccc1Br,.,.,0,.,.,.
C=CCn1c(COc2ccc(Cl)cc2)nnc1SCC(=O)c1ccccc1,.,.,-4,.,.,.
COC(=O)[C@]12C[C@H](CC(=O)N3CCSCC3)C(=O)N(Cc3ccccc3)C1=C[C@H](COCc1ccccc1)O[C@@H]2C,.,.,-5,.,.,.
Cc1n[nH]c(C)c1Sc1ccccc1N,96*,2,0,-9,-1,-2
Nn1c(SCc2cccc3ccccc23)nnc1-c1n[nH]c2c1CCC2,.,.,1,.,.,.
CNc1sc(C(=O)c2cccs2)c(N)c1-c1nc2ccccc2s1,3,-7,4,11,2,65*
O=C(NCc1ccncc1)C(=O)NCC(c1ccco1)N1CCN(c2ccc(F)cc2)CC1 (configuration not stated),94*,0,-3,-3,-1,-1
CCOc1cc(/C=C2\NC(=O)NC2=O)ccc1OC(C)C(=O)O (configuration not stated),1,-1,-2,8,-19,-1
Fc1ccc(-c2csc(NC3=NCCC3)n2)cc1,97*,1,-1,4,18,6
CC(C)C1=CC2C3C(C(C(C)C)=CC(=O)[C@@]3(C)O)C1C(=O)C2(C)O (some centres not stated),.,.,-3,.,.,.
CCOC(=O)N1CCC(NC(=O)C2CCN(Cc3nc(-c4ccc(CC)cc4)oc3C)CC2)CC1,.,.,-3,.,.,2
COC(=O)[C@H](C(C)C)N(CCc1cn(Cc2ccccc2)nn1)S(=O)(=O)c1ccccc1Br,.,.,-1,.,.,.
O=C(Cc1cccs1)N1CCN=C1SCc1ccccc1Cl,.,-2,-2,-11,8,-7
COC(=O)N1CCCC1c1cccc2[nH]cc(C)c12 (configuration not stated),.,.,-5,.,.,.
COc1ccc(NC2CCCN(C(=O)c3ccc(C)nc3)C2)cc1 (configuration not stated),99*,0,0,5,-17,0
Cc1ccc(C2C(C(=O)c3cc4ccccc4o3)=C(O)C(=O)N2c2cc(C)on2)cc1 (configuration not stated),98*,2,-2,9,-18,5
CC(=O)c1ccc(NC(=O)/C(C#N)=C/c2ccncc2)cc1,98*,-3,0,13,-1,-3
S=c1[nH]nc(-c2ccccn2)n1/N=C/c1ccc(Cl)c(Cl)c1,0,-4,-2,-1,4,8
CC(=O)Nc1ccc(Oc2nc(-c3ccccn3)nc3ccccc23)cc1,.,2,7.9*,-7,-5,2
COc1ccc(-c2c(-c3ccccc3OC)sc3ccccc23)cc1F,.,.,-3,.,.,.
Oc1cc2ccccc2cc1-c1n[nH]c(=S)n1Cc1ccco1,.,-4,-2,19,1,0
CCCC(=O)N(c1ccc2oc(C)c(C(C)=O)c2c1)S(=O)(=O)c1ccc(C(=O)O)cc1,4,0,0,5,4,1
Cc1ccccc1-c1nnc(-c2ccccc2)o1,-1,-4,6,2,1,-2
O=C(CSc1nnc(-c2ccccc2F)n1-c1ccccc1)c1ccc2ccccc2c1,.,.,-4,.,.,.
Cc1nn(C(C)C(=O)N/N=C/c2ccc(N(C)C)cc2)c(C)c1[N+](=O)[O-] (configuration not stated),99*,-1,0,4,11,4
